Among all 4,100 compounds or so, about 1,600 (39%) were called active. Roughly 25% stayed inconclusive and do not appear here. This is one part of the list. A number with no mark means an inactive call. The call rests on the fitted dose curve; in most records, active means well fitted inhibition curve with a large enough effect; inconclusive means small, poorly fitted or top-dose-only effect; inactive means no such curve, though single readings can be large or run the other way.
Assay: qHTS Validation assay for Inhibitors of Plasmodium falciparum Dd2 growth in vitro; further: nearly all actives have a fitted effect of over 70% in size
Conditions: P. falciparum Dd2 in RBCs, SYBR Green growth, 72 h; series mostly up to 28.7 µM; activity change, negative = inhibition: at the top concentration
How it was run: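 P. falciparum Dd2-infected red blood cells (2.5% hematocrit, 0.3% parasitemia) grown 72 h at 37 °C under 5% O2 with compounds in a titration, 29 uM to 0.5 nM final. Growth read as SYBR Green-1 fluorescence after ~16 h lysis; artesunate 300 nM as positive control.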
On the % scale 0 is the no-effect control and ±100 the full control effect; potency means the concentration at half of the fitted maximal effect.

SMILES | activity change, negative = inhibition | Potency
CC[C@@H](NC(C)=O)C(=O)N1CCOc2c(cc(-c3cccs3)cc2OC)C1 | 59.3% | 
COc1cccc(/C(C#N)=C/c2c(-c3ccc(Cl)cc3)nc3c(C)cccn23)c1 |  | 5.96 µM (active)
COCc1ccc2c(c1)c(OC(C)(C)C(=O)NCC1CCOCC1)nn2Cc1cccnc1 | 22.6% | 
Fc1cccc(CN2CCC(N3CC(OCC4CC4)C34CCCCC4)CC2)c1 (stereo unspecified) |  | 4.22 µM (active)
CN(C)CCCNc1cc(N2CCN(C3CCCCC3)CC2)c2noc3c2c1C(=O)c1ccccc1-3 |  | 1.33 µM (active)
Cc1ccc(Nc2cc(=O)oc3ccccc23)c(C)c1 | -20.1% | 
CCN1CCN(Cc2ccc(NC(=O)c3cc(NC(=O)c4cc(-c5ccc(OC)cc5)n[nH]4)cc(OC)c3)cc2C(F)(F)F)CC1 |  | 0.168 µM (active)
CCOC(=O)c1c(CN2CCCCC2)n(C)c2cc(Br)c(O)cc12 |  | 7.5 µM (active)
O=c1[nH]c(N2CCOCC2)nc2c1CCN(Cc1cc(F)c(F)cc1F)CC2 |  | 15 µM (active)
Cc1ccc(C(=O)NN2C(=O)C3C4C=CC(C4)[C@@H]3C2=O)cc1 (stereo partly specified) | 68.1% | 
CC(=O)Nc1ccc(CN2CCn3c(nn(-c4ccc(Cl)cc4)c3=O)C2)cc1 | 14.2% | 
O=C(O)COc1ccc(-c2nccc(-c3cccs3)n2)cc1 | 25.3% | 
O=C(C1=C[C@H](c2csc3ccccc23)C[C@H](OCCCCO)O1)N1CCN(Cc2ccc3c(c2)OCO3)CC1 |  | 13.3 µM (active)
c1csc(-c2ccnc(N[C@H]3CO[C@H]4[C@@H]3OC[C@@H]4NCC3CCCCC3)n2)c1 |  | 12.2 µM (active)
CNC(=O)N1CCC(Cc2nncn2C(C)C)C1 (stereo unspecified) | 21.1% | 
O=C(Nc1ccc(C2=NCCN2)cc1)c1ccc(C(=O)Nc2ccc(C3=NCCN3)cc2)c(Cl)c1 |  | 0.473 µM (active)
CCCNC(=O)c1ccc(N2CCC3(CC2)CC(c2cccc(Br)c2)=NO3)c(NC(=O)c2ccco2)c1 |  | 2.99 µM (active)
COc1ccc(C(=O)Nc2nc3c(s2)C[C@@H]2[C@](C)(CO)[C@H](O)CC[C@@]2(C)[C@@H]3CC(=O)NCc2ccco2)cc1 |  | 2.66 µM (active)
Cc1ccc(CNC(=O)CCc2c(C)nc3nc(C)nn3c2C)cc1 | 11.6% | 
C=CCN(Cc1ccccc1OCC)C(=O)c1ccc(N(C)S(C)(=O)=O)cc1 | 4.22% | 
CC(C)(C)n1[nH]c2c3c(ccc2c1=O)C(=O)c1ccccc1C3=O |  | 4.73 µM (active)
O=C(Nc1ccccc1F)N1CCCCCC1c1nc(-c2cccnc2)no1 (stereo unspecified) | 23.3% | 
COc1ccc(C(=O)N2CCCn3cc(-c4ccccc4F)nc32)cn1 | 19.7% | 

SMILES | activity change, negative = inhibition | Potency
COc1ccc(CNC(=O)N2CCCC(CN3CCCC3)CC2)cc1 (stereo unspecified) | -25.2% | 
Fc1ccc(-c2csc3ncnc(Cl)c23)cc1 |  | 3.35 µM (active)
CCn1ccc2sc(C)c(C(=O)N3CCC(Cc4ccccc4)CC3)c2c1=O | 1.55% | 
COc1ccc(CCNC(=O)CC(c2ccccc2OC)c2c[nH]c3ccccc23)cc1OC (stereo unspecified) |  | 13.3 µM (active)
CN(C)c1cccc(Nc2cc3c(cn2)CN(Cc2ccccc2)CCN3)c1 |  | 13.7 µM (active)
Cc1cccc(C(=O)NCCc2ncc(C)n2C2CC2)c1 | -5.93% | 
Cc1noc(-c2cn(C3CCN(C(=O)Cc4ccc(OC(F)(F)F)cc4)CC3)nn2)n1 | -9.53% | 
CN(C)c1cc(=O)c2ccnc(N3CCN(c4ccccn4)CC3)c2o1 | 12.8% [at 43.1 µM] | 
CC(C)N1CCC(NC(=O)NC2CCCCC2)CC1 | 42.7% | 
CC(C)Cc1cc(CNc2nccc(-c3cc(C(=O)O)ccn3)n2)no1 | 51.6% | 
COc1ccccc1NC(=O)CSc1nc2c(oc3ccccc32)c(=O)n1-c1ccc(C)cc1 |  | 15 µM (active)
COc1ccccc1C(=O)N1CCC2(CC1)OC(=O)N(Cc1ccccc1C#N)C2(C)c1ccccc1 (stereo unspecified) |  | 15 µM (active)
CCCc1noc(-c2ccn3c(CNC(=O)c4ccc(OC)cc4)nnc3c2)n1 | -13.4% | 
C#CCN(C)C(=O)C[C@@H]1c2nc(NC(=O)c3ccc(OC)cc3)sc2C[C@@H]2[C@](C)(CO)[C@H](O)CC[C@]21C |  | 2.66 µM (active)
CCOC(=O)c1cnc(-n2nc(C)cc2C)nc1NNc1nc(-c2ccccc2)cc(-c2ccccc2)n1 |  | 2.11 µM (active)
CN(Cc1cccn1C)S(C)(=O)=O | 30.2% [at 57.5 µM] | 
COc1ccccc1C(=O)NCc1nnc2c(-c3nc(C4CC4)no3)cccn12 | -6.9% | 
COc1ccc(CN2CCCC(N3CCc4ccccc4C3)C2)c(O)c1 (stereo unspecified) |  | 2.99 µM (active)
CCOc1ccc(C(=O)NCc2nc3cccnc3n2Cc2cccc(OC)c2)cc1 | 20.1% | 
CCOc1ccc(-c2cc3c(=O)n(CCNC(=O)c4ccc(OC)c(F)c4)ccn3n2)cc1 | -12.6% | 
COc1cccc(Nc2ccc3c(n2)C(C)(C(=O)NC2CCC2)CN(C)C3)c1 (stereo unspecified) |  | 15.3 µM (active)
O=S(=O)(Cc1ccccc1F)N1CCCC(Cn2c(C3CC3)nc3cccnc32)C1 (stereo unspecified) | -8.66% | 
CCOc1ccc(-c2cc3c(=O)n(CCNC(=O)c4ccccc4)ccn3n2)cc1 | 13.3% | 

— PubChem BioAssay AID1347416 (National Center for Advancing Translational Sciences (NCATS), 2020)
